One experiment addresses PUM1 PUF domain R1-KGQ (Homo sapiens, UniProt Q14671 828-1176, S863K;R864G). Briefly: yeast three-hybrid, YBZ-1, SC-Leu-His + 0.5 mM 3-AT, 4 days. As to conditions: tags: N-Gal4 AD-HA kept; label: inside an RPR1-promoter hybrid RNA with tandem MS2 sites; ssRNA. In outline:
(§1)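 Pumilio-1 PUF domain libraries, randomized (NNK) at the three base-contacting residues of each repeat, were co-expressed with matching RNA elements from a centromeric plasmid in strain YBZ-1 (LexA–MS2 coat fusion, HIS3 reporter). Transformants were plated on SC-Leu (input) and SC-Leu-His + 0.5 mM 3-AT (selection) for four days, and repeat regions were PCR-amplified and Illumina-sequenced. The interaction score is the log2 change in variant frequency from input to selection, with pseudocount 1 where absent.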
Sequence of PUM1 PUF domain R3-IWG (Q14671 828-1176 C935I/R936W/Q939G): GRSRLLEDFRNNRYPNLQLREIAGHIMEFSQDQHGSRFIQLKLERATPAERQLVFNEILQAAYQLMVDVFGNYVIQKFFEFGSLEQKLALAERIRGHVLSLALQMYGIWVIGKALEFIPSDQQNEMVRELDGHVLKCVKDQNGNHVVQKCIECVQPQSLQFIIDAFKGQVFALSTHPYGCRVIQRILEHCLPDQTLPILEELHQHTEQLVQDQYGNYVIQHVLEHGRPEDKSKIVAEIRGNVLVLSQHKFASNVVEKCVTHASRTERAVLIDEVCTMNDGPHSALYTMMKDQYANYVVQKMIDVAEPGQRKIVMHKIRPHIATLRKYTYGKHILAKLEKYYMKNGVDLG
Sequence of PUM1 PUF domain R3-GPR (Q14671 828-1176 C935G/R936P/Q939R): as the sequence (Q14671 828-1176 C935I/R936W/Q939G) above, with I108G, W109P, G112R counted along it
“GGCUAGAACUAGUGGAUCCCCCGGCGCCCGGCGGCUCGAGCCCGGGUAAGUGUAAAUCGUCUGCAUGCCGCCGGGCGCCAUGCCUGCAGGUCGACUCUAGAAAACAUG”: the binding signal is 4.94 log2 enrichment (interaction score).

Regarding “GGCUAGAACUAGUGGAUCCCCCGGCGCCCGGCGGCUCGAGCCCGGGUAAGUGUAAAUUGUCUGCAUGCCGCCGGGCGCCAUGCCUGCAGGUCGACUCUAGAAAACAUG”, the binding signal was 5.42 log2 enrichment (interaction score).

“GGCUAGAACUAGUGGAUCCCCCGGCGCCCGGCGGCUCGAGCCCGGGUAAGUGUAAAUGGUCUGCAUGCCGCCGGGCGCCAUGCCUGCAGGUCGACUCUAGAAAACAUG”: the binding signal was 2.56 log2 enrichment (interaction score).

For a further experiment, the target named is PUM1 PUF domain R4-WSA (Homo sapiens, UniProt Q14671 828-1176, N971W;H972S;Q975A). The description is as above. As to conditions: tags: N-Gal4 AD-HA kept; label: inside an RPR1-promoter hybrid RNA with tandem MS2 sites; ssRNA. In outline: as §1
With “GGCUAGAACUAGUGGAUCCCCCGGCGCCCGGCGGCUCGAGCCCGGGUAAGUGUAUAUAGUCUGCAUGCCGCCGGGCGCCAUGCCUGCAGGUCGACUCUAGAAAACAUG”, the binding signal was 2.96 log2 enrichment (interaction score).

As for “GGCUAGAACUAGUGGAUCCCCCGGCGCCCGGCGGCUCGAGCCCGGGUAAGUGUAAAUAGUCUGCAUGCCGCCGGGCGCCAUGCCUGCAGGUCGACUCUAGAAAACAUG”, the binding signal is 1.33 log2 enrichment (interaction score).

With “GGCUAGAACUAGUGGAUCCCCCGGCGCCCGGCGGCUCGAGCCCGGGUAAGUGUACAUAGUCUGCAUGCCGCCGGGCGCCAUGCCUGCAGGUCGACUCUAGAAAACAUG”, the binding signal is 2.8 log2 enrichment (interaction score).

In another experiment the target is PUM1 PUF domain R3-GPR (Homo sapiens, UniProt Q14671 828-1176, C935G;R936P;Q939R). The description is as above. As to conditions: tags: N-Gal4 AD-HA kept; label: inside an RPR1-promoter hybrid RNA with tandem MS2 sites; ssRNA. In outline:
as §1
Turning to “GGCUAGAACUAGUGGAUCCCCCGGCGCCCGGCGGCUCGAGCCCGGGUAAGUGUAAUUAGUCUGCAUGCCGCCGGGCGCCAUGCCUGCAGGUCGACUCUAGAAAACAUG”, the binding signal was 3.57 log2 enrichment (interaction score).

As to “GGCUAGAACUAGUGGAUCCCCCGGCGCCCGGCGGCUCGAGCCCGGGUAAGUGUAAGUAGUCUGCAUGCCGCCGGGCGCCAUGCCUGCAGGUCGACUCUAGAAAACAUG”, the binding signal was 1.82 log2 enrichment (interaction score).

As for “GGCUAGAACUAGUGGAUCCCCCGGCGCCCGGCGGCUCGAGCCCGGGUAAGUGUAAAUAGUCUGCAUGCCGCCGGGCGCCAUGCCUGCAGGUCGACUCUAGAAAACAUG”, the binding signal is 0.81 log2 enrichment (interaction score).

For “GGCUAGAACUAGUGGAUCCCCCGGCGCCCGGCGGCUCGAGCCCGGGUAAGUGUAACUAGUCUGCAUGCCGCCGGGCGCCAUGCCUGCAGGUCGACUCUAGAAAACAUG”, the binding signal is 1.8 log2 enrichment (interaction score).

Another experiment addresses PUM1 PUF domain R3-IWG (Homo sapiens, UniProt Q14671 828-1176, C935I;R936W;Q939G). The experiment is described as above. As to conditions: tags: N-Gal4 AD-HA kept; label: inside an RPR1-promoter hybrid RNA with tandem MS2 sites; ssRNA. In outline:
as §1
Regarding “GGCUAGAACUAGUGGAUCCCCCGGCGCCCGGCGGCUCGAGCCCGGGUAAGUGUAAUUAGUCUGCAUGCCGCCGGGCGCCAUGCCUGCAGGUCGACUCUAGAAAACAUG”, the binding signal was 3.86 log2 enrichment (interaction score).

As to “GGCUAGAACUAGUGGAUCCCCCGGCGCCCGGCGGCUCGAGCCCGGGUAAGUGUAAGUAGUCUGCAUGCCGCCGGGCGCCAUGCCUGCAGGUCGACUCUAGAAAACAUG”, the binding signal was 5.3 log2 enrichment (interaction score).

Take “GGCUAGAACUAGUGGAUCCCCCGGCGCCCGGCGGCUCGAGCCCGGGUAAGUGUAAAUAGUCUGCAUGCCGCCGGGCGCCAUGCCUGCAGGUCGACUCUAGAAAACAUG”: the binding signal was 5.45 log2 enrichment (interaction score).

The record behind these values is article PMC8384837, “Expanding the binding specificity for RNA recognition by a PUF domain”.
